Our source for the outcome and AC50 values is PubChem BioAssay (EPA / NIEHS).

Records with an inconclusive call do not appear. Calls of active or inactive are those of the source. Rule for the calls, unless noted: active = hit-call score of the fitted dose curve at least 0.9, where 1 is the maximum; inactive = score below 0.9.

What is called AC50 is the concentration giving half of the maximal activity seen.

Test [1] in a line: ATG_TCF_b_cat_CIS: Attagene CIS-FACTORIAL HepG2 Assay for human T-Cell-Factor with beta-catenin (TCF/b-cat) (AID 2282965). Particulars: HepG2 TCF/beta-catenin cis-reporter transcription, actives raise or lower the signal. In short, it runs like this:
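HepG2 cells transiently transfected with cis-promoter-driven multiplexed reporter units; reporter mRNA measured 24 h after dosing by RT-PCR, FAM labelling, HpaI digestion and capillary electrophoresis. Bidirectional fitting relative to DMSO baseline.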

Test [2] is described as follows: ATG_TAL_CIS: Attagene CIS-FACTORIAL HepG2 Assay for human TAL Basal Promoter (AID 2282966).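 Note: background control endpoint measuring basal TAL promoter reporter mRNA not a specific factor.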 Particulars: HepG2 Attagene cis-factorial TAL promoter reporter; actives raise or lower the signal. In short, it runs like this: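 Fluorescence of labelled reporter cDNA fragments, resolved by capillary electrophoresis, gave the readout. Human HepG2 liver cells carried transiently transfected cis-element reporter units and were treated for 24 hours; activity was fitted bidirectionally against DMSO.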

Test [3] can be described thus: ATG_TGFb_CIS: Attagene CIS-FACTORIAL HepG2 Assay for human Transforming Growth Factor (TGF) (AID 2282967). Particulars: HepG2 Attagene CIS TGFb reporter, mRNA transcription; actives raise or lower the signal. In short, it runs like this:
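Endogenous TGFB1-linked transcription factor activity read as reporter mRNA via RT-PCR and capillary electrophoresis, 24 h after dosing transiently transfected HepG2 cells. Gain or loss of signal fitted relative to DMSO.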

Test [4] in a line: ATG_VDRE_CIS: Attagene CIS-FACTORIAL HepG2 Assay for human Vitamin D Receptor Element (VDRE) (AID 2282968). Particulars: HepG2 VDRE cis-reporter transcription, actives raise or lower the signal. In short, it runs like this:
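Cell-based multiplexed reporter format in human liver HepG2 cells, 24 h post-dose. Fluorescence from capillary electrophoresis of reporter cDNA gives the signal, with DMSO as negative control and baseline.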

For test [5], the target named is Estrogen receptor (Homo sapiens) (UniProt P03372). In words: ATG_ERa_TRANS: Attagene TRANS-FACTORIAL HepG2 Assay for human Estrogen Receptor alpha (ERa) (AID 2282970; active = hit-call score of the fitted dose curve at least 0.9, where 1 is the maximum). Particulars: HepG2 Attagene TRANS ERa GAL4 reporter, mRNA. The procedure, abridged: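 Human liver HepG2, transient transfection of multiple GAL4-UAS reporter units; TRANS format (exogenous NR-Gal4 chimera). 24 h dosing. Readout: reporter mRNA, RT-PCR, 6-FAM primer extension, HpaI digest, capillary electrophoresis. Positive direction vs DMSO.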
Chain of Estrogen receptor (Homo sapiens) (P03372 whole entry, looked up, the tested form may be a part): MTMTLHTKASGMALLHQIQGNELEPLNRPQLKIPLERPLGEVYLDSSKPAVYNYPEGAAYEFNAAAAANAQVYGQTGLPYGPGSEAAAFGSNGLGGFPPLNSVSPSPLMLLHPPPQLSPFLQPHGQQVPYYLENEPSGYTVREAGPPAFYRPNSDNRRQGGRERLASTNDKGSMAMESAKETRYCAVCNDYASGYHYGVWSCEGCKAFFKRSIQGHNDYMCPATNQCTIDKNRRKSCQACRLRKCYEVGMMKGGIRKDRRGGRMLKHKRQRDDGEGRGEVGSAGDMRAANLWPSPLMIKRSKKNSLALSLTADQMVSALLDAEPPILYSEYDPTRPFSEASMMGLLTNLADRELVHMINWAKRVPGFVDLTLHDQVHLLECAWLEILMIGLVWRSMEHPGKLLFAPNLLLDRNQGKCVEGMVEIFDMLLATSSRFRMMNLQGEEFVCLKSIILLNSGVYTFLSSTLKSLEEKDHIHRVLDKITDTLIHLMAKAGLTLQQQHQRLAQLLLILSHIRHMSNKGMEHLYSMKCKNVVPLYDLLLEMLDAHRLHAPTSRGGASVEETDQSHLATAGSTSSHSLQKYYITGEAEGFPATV

For test [6], the target named is Steroid hormone receptor ERR1 (Homo sapiens) (UniProt P11474). In words: ATG_ERRa_TRANS: Attagene TRANS-FACTORIAL HepG2 Assay for human Estrogen-Related Receptor alpha (ERRa) (AID 2282971; active = hit-call score of the fitted dose curve at least 0.9, where 1 is the maximum). Particulars: HepG2 Attagene TRANS reporter, ERRa transactivation. In short, it runs like this:
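Reporter transcript induction was quantified by RT-PCR and capillary electrophoresis of FAM-labelled, HpaI-cut products after 24 h treatment of HepG2 cells carrying transiently transfected GAL4-UAS reporter units and an exogenous ERRa-Gal4 fusion; activity scored as increase over DMSO.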

Test [7] concerns the target X-box-binding protein 1 (Homo sapiens) (UniProt P17861). In words: ATG_Xbp1_CIS: Attagene CIS-FACTORIAL HepG2 Assay for human X-box Binding Protein 1 (XBP1) (AID 2282972). Particulars: HepG2 XBP1 cis-element reporter, Attagene multiplex; actives raise or lower the signal. In short, it runs like this: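 HepG2 cells transiently transfected with multiple cis-element reporter units report endogenous TF activity; 24 h exposure, then reporter mRNA measured by RT-PCR, 6-FAM labelling, HpaI digestion and capillary electrophoresis. Bidirectional fitting versus DMSO.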

The nature of test [8]: ATG_M_19_TRANS: Attagene TRANS-FACTORIAL HepG2 Assay for M19 Transcription Factor (Internal Marker) (AID 2282974; active = hit-call score of the fitted dose curve at least 0.9, where 1 is the maximum). Particulars: HepG2 Attagene TRANS-FACTORIAL M19 internal marker reporter. The procedure, abridged: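 Fluorescence of 6-FAM-labelled reporter cDNA fragments, separated by capillary electrophoresis, served as the readout. These derived from HepG2 cells carrying transfected GAL4-UAS reporter units after 24 h dosing, with DMSO as negative control.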

Test [9] addresses Androgen receptor (Homo sapiens) (UniProt P10275). The experiment in a line: ATG_AR_TRANS: Attagene TRANS-FACTORIAL HepG2 Assay for human Androgen Receptor (AR) (AID 2282973; active = hit-call score of the fitted dose curve at least 0.9, where 1 is the maximum). Particulars: HepG2 Attagene TRANS-FACTORIAL AR reporter transcription. On the procedure: ATG_TRANS is a cell-based, multiplexed-readout assay that uses HepG2, a human liver cell line, with measurements taken at 24 hours after chemical dosing in a 24-well plate.ATG_AR_TRANS is one of 30 assay component(s) measured or calculated from the ATG_TRANS assay. It is designed to make measurements of mRNA induction, a form of inducible reporter, as detected with fluorescence intensity signals by Reverse transcription polymerase chain reaction (RT-PCR) and Capillary electrophoresis technology.Data from the assay component ATG_AR_TRANS was analyzed into 1 assay endpoint. This assay endpoint, ATG_AR_TRANS, was analyzed in the positive analysis fitting direction relative to DMSO as the negative control and baseline of activity. Using a type of inducible reporter, measures of mRNA for gain-of-signal activity can be used to understand the reporter gene at the transcription factor-level as they relate to the gene AR. Furthermore, this assay endpoint can be referred to as a primary readout, because this assay has produced multiple assay endpoints where this one serves a reporter gene function. To generalize the intended target to other relatable targets, this assay endpoint is annotated to the nuclear receptor intended target family, where the subfamily is steroidal.
Human liver HepG2 cells are transiently transfected with multiple reporter transcription units (MRTUs) in 6-well plates using FuGene 6 reagent (Roche; 3 ml FuGene/1 mg DNA). The MRTU constructs are regulated by a cis-regulating element (promoter). […] A major difference between the CIS and TRANS system is that in CIS activities of endogenous TFs are measured, whereas the TRANS assay evaluates changes in activities of exogenous, chimeric NR-Gal4 proteins. […] At the end of 24 hour incubation, total RNA was isolated using TriZol reagent (Invitrogen). The isolated RNA is then reverse-transcribed using oligo(dT) primer and Mo-MLV reverse transcriptase (Invitrogen) with DNAse I (Ambion) treatment for 30 min. The one-tenth of the produced cDNA was amplified by PCR using Taq DNA polymerase (Invitrogen) and two reporter sequence-specific primers. The PCR products were fluorescently labeled by primer extension with 6-arboxyfluorescein (6-FAM) 5'-labeled reporter sequence-specific primer (2 min at 95 C, 20 s at 68 C and 10 min at 72 C) and these products were digested with 5U of HpaI (New England Biolabs) for 2h at 37 C. The fragments were purified using Qiaquick PCR columns (Qiagen), analyzed on an ABI 3130xL genetic analyzer (Applied Biosystems) with peak positions identified by using a set of X-rhodamine (ROX)-labeled MapMarker1000 molecular weight standards (BioVentures). The raw capillary electrophoresis data was processed using Attagraph software (Attagene).

Chain of Steroid hormone receptor ERR1 (Homo sapiens) (P11474 whole entry, looked up, the tested form may be a part): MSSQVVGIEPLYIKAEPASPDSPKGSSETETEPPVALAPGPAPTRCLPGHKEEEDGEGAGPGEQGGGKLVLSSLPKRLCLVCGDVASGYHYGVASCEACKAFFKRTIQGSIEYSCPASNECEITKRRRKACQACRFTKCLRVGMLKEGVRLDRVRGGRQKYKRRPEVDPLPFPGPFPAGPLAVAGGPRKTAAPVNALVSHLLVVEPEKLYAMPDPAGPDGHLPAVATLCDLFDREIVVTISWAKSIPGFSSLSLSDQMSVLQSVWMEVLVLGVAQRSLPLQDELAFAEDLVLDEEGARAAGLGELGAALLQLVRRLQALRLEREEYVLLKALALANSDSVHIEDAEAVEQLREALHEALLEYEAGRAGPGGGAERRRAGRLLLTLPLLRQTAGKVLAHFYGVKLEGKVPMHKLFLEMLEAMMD
Chain of X-box-binding protein 1 (Homo sapiens) (P17861 whole entry, looked up): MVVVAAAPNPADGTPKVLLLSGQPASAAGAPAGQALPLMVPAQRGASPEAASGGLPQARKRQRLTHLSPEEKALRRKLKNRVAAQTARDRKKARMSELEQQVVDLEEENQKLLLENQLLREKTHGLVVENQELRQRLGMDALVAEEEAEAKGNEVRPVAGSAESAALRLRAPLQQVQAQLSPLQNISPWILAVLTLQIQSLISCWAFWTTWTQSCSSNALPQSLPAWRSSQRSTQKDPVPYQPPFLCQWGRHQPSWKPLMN
Chain of Androgen receptor (Homo sapiens) (P10275 whole entry, looked up): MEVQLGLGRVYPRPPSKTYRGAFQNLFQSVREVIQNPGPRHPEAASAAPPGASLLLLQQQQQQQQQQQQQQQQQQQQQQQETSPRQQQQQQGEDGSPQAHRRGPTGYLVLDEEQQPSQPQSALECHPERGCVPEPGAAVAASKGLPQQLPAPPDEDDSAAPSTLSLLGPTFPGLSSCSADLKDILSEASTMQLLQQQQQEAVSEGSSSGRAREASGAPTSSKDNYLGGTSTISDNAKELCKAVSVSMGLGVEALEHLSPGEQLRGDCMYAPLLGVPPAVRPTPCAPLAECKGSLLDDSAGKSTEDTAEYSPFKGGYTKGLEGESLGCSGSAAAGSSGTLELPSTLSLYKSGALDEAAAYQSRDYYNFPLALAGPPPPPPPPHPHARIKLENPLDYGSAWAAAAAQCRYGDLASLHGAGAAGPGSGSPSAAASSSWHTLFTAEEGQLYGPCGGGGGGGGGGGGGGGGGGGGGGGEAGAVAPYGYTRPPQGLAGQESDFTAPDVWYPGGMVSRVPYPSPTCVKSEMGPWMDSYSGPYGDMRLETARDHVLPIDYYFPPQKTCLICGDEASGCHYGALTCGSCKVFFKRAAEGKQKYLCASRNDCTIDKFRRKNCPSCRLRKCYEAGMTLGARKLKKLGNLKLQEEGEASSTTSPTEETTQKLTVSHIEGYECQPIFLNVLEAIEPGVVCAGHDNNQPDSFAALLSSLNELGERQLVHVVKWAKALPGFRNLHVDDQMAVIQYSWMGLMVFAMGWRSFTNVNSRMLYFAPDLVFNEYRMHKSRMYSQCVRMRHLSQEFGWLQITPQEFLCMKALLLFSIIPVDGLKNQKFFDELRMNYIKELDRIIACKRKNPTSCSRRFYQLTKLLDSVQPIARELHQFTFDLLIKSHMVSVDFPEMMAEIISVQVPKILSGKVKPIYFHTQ

For `O=C(Nc1ccccc1-c1ccc(Cl)cc1)c1cccnc1Cl`, the outcome in test [1], in test [2], in test [3], in test [5], in test [6] and in [7] was inactive. Besides, the half-maximal activity concentration (AC50) in test [4] was 13.7 µM (active).

In the case of `CN/C(=N\[N+](=O)[O-])NCc1cnc(Cl)s1`, the call in [1], in [2], in test [3], in test [4], in test [5] and in test [7] was inactive.

Turning to `CNC(=O)Oc1cccc2ccccc12`, the result in test [1], in test [2], in test [3], in test [4], in [7] and in [8] was inactive. Moreover, the AC50 in test [5] was 50 µM (active).

With `N#CN=C1SCCN1Cc1ccc(Cl)nc1`, the compound was classed as inactive in [1], in [2], in [3], in [5], in test [6] and in test [7]. In [8], the call was inactive.

Regarding `CC1(C)CON(Cc2ccccc2Cl)C1=O`, the outcome in test [1], in test [2], in test [3], in test [7] and in test [8] was inactive. In addition, the values for the half-maximal activity concentration (AC50) in test [4] and in test [5] were 13.2 µM (active) and 66.7 µM (active), respectively.

As for `Cc1nc(N(C)C)nc(OC(=O)N(C)C)c1C`, the result in test [1], in [2], in test [3], in [4], in test [5] and in [7] was inactive. For the same compound, the result in test [8] was inactive.

As for `CCOP(=O)(OCC)Oc1nc(Cl)c(Cl)cc1Cl`, the compound was called inactive in test [1], in [2], in test [3], in [7], in [9] and in [8]. For the same compound, the AC50 in test [4] is 39.2 µM (active); in test [5], 50 µM (active).

As for `COc1cc(OC)nc(NC(=O)NS(=O)(=O)c2ncccc2OCC(F)(F)F)n1`, the result in test [1], in [2], in test [3], in [4], in test [5] and in [7] was inactive. Further, in [8], the result was inactive.

As for `C=CCOC(=O)C(C)(C)OC(=O)c1cc(-n2c(=O)cc(C(F)(F)F)n(C)c2=O)ccc1Cl`, the outcome in [1], in test [2], in test [3], in [4], in [7] and in [8] was inactive.

Consider `Cc1cnc(C2=NC(C)(C(C)C)C(=O)N2)c(C(=O)O)c1` (stereo not given), for which the result in test [1], in [2], in [3], in test [5], in test [7] and in test [8] was inactive. In addition, in [4], the AC50 is 50 µM (active).

Take `CS(=O)(=O)c1cc(C(F)(F)F)ccc1C(=O)c1cnoc1C1CC1`: the compound was classed as inactive in test [1], in test [2], in test [3], in test [4], in [6] and in [7]. Also, the compound was classed as inactive in [8].

`COCc1cnc(C2=NC(C)(C(C)C)C(=O)N2)c(C(=O)O)c1` (stereo not given): the result in [1], in test [2], in test [3], in test [4], in test [7] and in [9] was inactive.

For `CC(C)NC(=O)N1CC(=O)N(c2cc(Cl)cc(Cl)c2)C1=O`, the compound was classed as inactive in test [1], in test [2], in test [3], in test [6], in [7] and in [8].

For `CS(=O)(=O)c1ccc(C(=O)C2C(=O)CCCC2=O)c([N+](=O)[O-])c1`, the outcome in test [1], in [2], in test [3], in test [4] and in test [7] was inactive.

Turning to `CCCCC(C#N)(Cn1cncn1)c1ccc(Cl)cc1` (stereo not given), the result in test [1], in test [2], in [3], in test [5], in test [6] and in test [7] was inactive.

Regarding `CO/N=C(/C1=NOCCO1)c1ccccc1Oc1ncnc(Oc2ccccc2Cl)c1F`, the result in [1], in test [2], in test [3], in test [5] and in [8] was inactive. In addition, the AC50 in [7] was 574 nM (active).

Take `CSC(=O)c1c(C(F)F)nc(C(F)(F)F)c(C(=O)SC)c1CC(C)C`: the result in [1], in [2], in test [3], in [7] and in [8] was inactive. Moreover, the AC50 in test [4] is 0.789 µM (active); in test [5], 8.26 µM (active).

Turning to `CCCC(=NOCC)C1=C(O)CC(CC(C)SCC)CC1=O` (stereo not given), the call in test [1], in test [2], in test [3], in test [4], in [5] and in [7] was inactive. Moreover, the compound was called inactive in test [8].

Take `Nc1c(Cl)c(Cl)nc(C(=O)O)c1Cl`: the compound was classed as inactive in [1], in test [2], in [3], in [5], in test [7] and in test [8].
